Here are results for 17 molecules from PubChem BioAssay (NCATS).

Results filed as inconclusive are left out. Unmarked numbers belong to inactive results. Activity calls are given as the source filed them. Calls follow the shape of the dose curve; as a rule, active = well fitted inhibition curve with a large enough effect; inconclusive = small, poorly fitted or top-dose-only effect; inactive = flat fitted curve, though single readings scatter.

Common to all, as to test: Cytotoxic Profiling of Annotated Libraries Using Quantitative High-Throughput Screening (AID 1296008); also: nearly all actives have a fitted effect of over 60% in size
Common to all, as to details: Five cell lines viability, CellTiter-Glo ATP luminescence, 48-72 h; max response: active compounds read low

In one assay the test system is HaCat. Summed up:
(§1)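 Compounds were pin-transferred onto cells and incubated 48 or 72 hr at 37 degree Celsius, 95% humidity. CellTiter-Glo was added, plates sat 10 min at room temperature, then ATP-coupled luminescence was imaged as the viability read-out.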

The test system of a further assay is KB-3-1. Summed up:
as §1

In the next assay the test system is NIH3T3. In short, it runs like this: as §1
% is scaled to controls: 0 for no effect and ±100 for the full control effect; potency is read from the fitted curve at half-maximal effect.

Consider `OC/C=C/c1ccc(O[C@@H]2O[C@H](CO)[C@@H](O)[C@H](O)[C@H]2O)cc1`, for which the max response is 4.35% with HaCat, 3.13% with KB-3-1 and -0.785% in the assay with NIH3T3.
On the same counts, the results for `NC(=O)C(CCC(F)(F)F)N(Cc1ccc(-c2ncon2)cc1F)S(=O)(=O)c1ccc(Cl)cc1` (stereo unspecified) are -84.6%, -38% and -69%.
`Nc1ncnc2c1nc(N)n2[C@@H]1O[C@H](CO)[C@@H](O)[C@H]1O`: the Potency was 0.58 µM (active) in the assay with HaCat, 4.61 µM (active) in the assay on KB-3-1 and 4.11 µM (active) with NIH3T3.
For the molecule `CCCCc1ccc(C(=O)Nc2cc(-c3ccc(Cl)cc3)nn2-c2ccc(Cl)cc2)cc1`, the max response in the assay on HaCat was -3.42%; with KB-3-1, -4.76%; with NIH3T3, -1.01%.
Regarding `C[C@@]12C[C@]3(O)O[C@H](O1)[C@]1(COC(=O)c4ccccc4)[C@H]3C[C@@]12O[C@@H]1O[C@H](CO)[C@@H](O)[C@H](O)[C@H]1O`, the results for the max response in the assay on HaCat, with KB-3-1 and with NIH3T3 were -7.15%, 8.38% and 3.01%, respectively.
On to `COc1cc([C@H]2c3cc(O)c(OC)cc3C[C@@H](CO[C@@H]3O[C@H](CO)[C@@H](O)[C@H](O)[C@H]3O)[C@@H]2CO)ccc1O`, for which the values for the max response in the assay on HaCat and in the assay on NIH3T3 were -4.19% and -0.225%, respectively. In addition, the molecule was classed as inactive in the assay on KB-3-1.
As to `CC(=O)c1ccc2c(c1)C(O)C(C(C)(C)O)O2` (stereo unspecified), the max response in the assay with HaCat is 1.04%; with NIH3T3 it was -18%. Also, in the assay on KB-3-1, the call was inactive.
Turning to `Cc1ccc(Cc2c(C)nc3nc(SCC(=O)NCCN4CCNCC4)nn3c2C)cc1`, the max response was -12.4% with HaCat and -3.32% with NIH3T3. Also, the molecule was called inactive in the assay with KB-3-1.
As for `CC(C)(O)c1ccc2c(c1)C(O)C[C@H]1[C@](C)(C(=O)O)CCC[C@]21C` (stereo partly specified), the max response in the assay with HaCat is -7.52%; in the assay with NIH3T3, 4.86%. In addition, the call in the assay with KB-3-1 was inactive.
As to `C=C[C@H]1[C@H](O[C@@H]2O[C@H](CO)[C@@H](O)[C@H](O)[C@H]2O)OC=C(C(=O)OC)[C@H]1CC(=O)O`, the max response is -3.58% in the assay on HaCat, -3% with KB-3-1 and -8.69% with NIH3T3.
The like results for `C=CCC1=C[C@]2(OC)[C@H](C)[C@@H](c3ccc(O)c(OC)c3)O[C@]2(OC)CC1=O` were, in that order, 3.92%, 5.23% and 0.772%.
As for `C#CCN(Cc1cc2c(=O)[nH]c(C)nc2cc1Br)c1ccc(C(=O)NCc2cccnc2)cc1`, the Potency in the assay on HaCat is 0.0411 µM (active); with KB-3-1, 0.0052 µM (active); in the assay with NIH3T3, 0.0092 µM (active).
The like results for `CCCCNc1ncc2c(-c3ccc(F)cc3)nn(CC3CCC(N)CC3)c2n1` (stereo unspecified) were, in that order, 10 µM (active), 2.82 µM (active) and 6.32 µM (active).
As for `C=C1CC[C@@H]2[C@](C)(CO[C@@H]3O[C@H](CO)[C@@H](O)[C@H](O)[C@H]3O)[C@H](O)CC[C@@]2(C)[C@@H]1C/C=C1/C(=O)OC[C@H]1O`, the max response with HaCat is 3.39%; with NIH3T3, 2.12%. For the same molecule, the result with KB-3-1 was inactive.
With `C=C(C)C1Cc2cc(C(=O)OC3OC(CO)C(O)C(O)C3O)ccc2O1` (stereo unspecified), the max response in the assay on HaCat is -9.03%; with KB-3-1, 0.614%; in the assay with NIH3T3 it was -5.26%.
Regarding `C=C1CN(Cc2ccc(C(=O)Nc3ccccc3N)cc2)C(=O)c2ccccc21`, the results for the Potency in the assay with HaCat, with KB-3-1 and in the assay with NIH3T3 were 5.8 µM (active), 1.84 µM (active) and 3.66 µM (active), respectively.
With `CC1CCC2(OC1)OC1CC3C4CC=C5CC(O)CC(O[C@@H]6OC[C@@H](O)[C@H](O)[C@H]6O)C5(C)C4CCC3(C)C1(O)C2C` (stereo partly specified), the max response is 3.49% with HaCat, 5.9% in the assay with KB-3-1 and -1.3% in the assay with NIH3T3.
